# Compound activity from PubChem BioAssay.
# The list is not random: actives were taken first. Their share in the collection is about 5.7%.
# ssDAF-12 act = S. stercoralis DAF-12 nuclear receptor activators, primary screen, cell-based, luminescence, HEK293, GRIP1 co-expression, lit1-tk-luc. HEK293 ssDAF-12/GRIP1 lit1-tk-luc reporter; % of 3 µM dafachronic acid response. Nuclear hormone receptor DAF-12 (Strongyloides stercoralis). activation, % at 6.8 µM. 1% of 370,000 active;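 active = activation above the mean over all tested compounds plus 3 SD, cut at about 0.9% in these data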
# DAX1 inh-1 = DAX1 (NR0B1) inhibitors, primary screen, cell-based, HEK293, Gal4-DAX1, luciferase luminescence. Nuclear receptor subfamily 0 group B member 1 (Homo sapiens), P51843. HEK293 Gal4-DAX1 luciferase reporter. inhibition, % at 6.75 µM. 0.99% of 340,000 active;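 active = inhibition above the mean over all tested compounds plus 3 SD, cut at about 4.2% in these data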;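 also: inhibition shows as a rise in luminescence from relieved DAX1 repression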
# hgDAF12 agonist = H. glycines DAF-12 receptor agonists, primary screen, cell-based, luminescence, HEK293, GAL4 fusion, UAS-luciferase | HEK293 GAL4-hgDAF12 UAS-luciferase reporter, agonist luminescence; normalized to butyrate control | AID 687014, 2013 | activation, % at 6.8 µM | Nuclear hormone receptor DAF-12 (Heterodera glycines), GAL4 fusion | 1.8% of 370,000 active;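 active = activation above a cutoff set at the mean of all screened compounds plus 3 SD, cut at about 10% in these data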
# DAX1 inh-2 = DAX1 (NR0B1) inhibitors on StAR promoter, primary screen, cell-based, luminescence, SF-1 (NR5A1), full-length DAX-1; HEK293T StAR-luciferase reporter, SF-1/DAX-1 repression relief; inhibition, % at 6.8 µM; 1.1% of 370,000 active;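 active = inhibition above the mean over all tested compounds plus 3 SD, cut at about 3.6% in these data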;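 also: higher inhibition means more luminescence from relief of DAX-1 repression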
# hcDAF-12 act = H. contortus DAF-12 nuclear receptor activators, primary screen, cell-based, luminescence, HEK293, lit1-tk-luc reporter; activation, % at 6.8 µM; AID 652067, 2013; HEK293 hcDAF-12 lit1-tk-luc reporter; 0% DMSO, 100% Δ7-dafachronic acid; 1.4% of 370,000 active;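 active = activation above the mean of all tested compounds plus 3 SD, cut at about 5.5% in these data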
# AHR activator = AHR activators, primary screen, cell-based, luminescence, luciferase reporter, human; Aryl hydrocarbon receptor (Homo sapiens), P35869; AHR-responsive luciferase reporter cells; activation, % at 5 µM; 2.5% of 320,000 active; AID 2796, 2010; in the data active = activation above about 47%
# Target sequence (P35869 whole entry, looked up): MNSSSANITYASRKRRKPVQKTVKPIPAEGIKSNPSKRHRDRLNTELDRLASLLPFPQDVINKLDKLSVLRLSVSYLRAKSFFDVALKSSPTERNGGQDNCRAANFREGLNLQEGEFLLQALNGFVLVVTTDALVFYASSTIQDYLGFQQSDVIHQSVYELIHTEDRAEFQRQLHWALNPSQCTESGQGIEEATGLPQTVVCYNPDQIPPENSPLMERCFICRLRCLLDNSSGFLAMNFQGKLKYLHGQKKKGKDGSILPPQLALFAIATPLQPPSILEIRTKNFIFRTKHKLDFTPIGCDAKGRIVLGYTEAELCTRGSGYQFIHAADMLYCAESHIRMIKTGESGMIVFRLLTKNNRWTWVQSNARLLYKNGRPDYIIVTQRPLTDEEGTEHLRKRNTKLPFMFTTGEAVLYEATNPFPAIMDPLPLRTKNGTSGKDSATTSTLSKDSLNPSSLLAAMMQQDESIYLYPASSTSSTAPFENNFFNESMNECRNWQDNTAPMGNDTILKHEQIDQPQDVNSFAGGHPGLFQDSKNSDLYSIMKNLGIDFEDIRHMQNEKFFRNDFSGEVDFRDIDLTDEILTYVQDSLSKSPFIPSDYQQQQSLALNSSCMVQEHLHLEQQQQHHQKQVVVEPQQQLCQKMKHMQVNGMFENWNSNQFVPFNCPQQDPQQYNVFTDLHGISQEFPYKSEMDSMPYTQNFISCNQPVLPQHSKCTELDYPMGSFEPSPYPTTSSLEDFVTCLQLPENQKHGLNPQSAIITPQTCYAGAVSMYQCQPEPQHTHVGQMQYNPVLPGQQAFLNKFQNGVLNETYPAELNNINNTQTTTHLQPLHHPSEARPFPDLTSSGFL
# A number is an active result; . = inactive; / = no result given.
SMILES,ssDAF-12 act,DAX1 inh-1,hgDAF12 agonist,DAX1 inh-2,hcDAF-12 act,AHR activator
Cc1ccc(-c2[nH]ncc2/C=N/n2c(C)nc3ccccc3c2=O)cc1,.,.,.,.,.,61.2
COc1ccc(N=C(NN)c2ccc3ccccc3n2)cc1,.,.,.,.,.,71
O=C(NCCc1ccccc1)c1ccccc1Cl,.,.,.,.,.,.
O=C(Nc1ccc(F)cc1F)c1ccc(-n2cccn2)nc1,.,.,.,.,.,.
C=CCn1cc(/C=C2\SC(N3CCOCC3)=NC2=O)c2ccccc21,.,/,.,.,.,71
O=C1c2cccc3cccc(c23)C(=O)N1CCN1CCN(C(=S)Nc2ccc(F)cc2)CC1,/,/,/,/,/,106.1
O=C(NC1CCCC1)c1ccc(S(=O)(=O)N2CCCC2)cc1,.,.,.,.,.,.
OC(CN1CCOCC1)Cn1c2ccccc2c2ccccc21 (configuration not stated),.,.,.,.,.,.
Cn1cc(C(=O)N/N=C/c2cc(Br)cs2)c2ccccc21,/,/,/,/,/,50.3
O=C(COc1ccccc1CNCc1ccccc1)Nc1ccccc1,.,.,10.7,.,.,.
COCCn1c(SCC(=O)Nc2ccc(NC(C)=O)cc2)nc2ccccc2c1=O,.,.,.,.,.,.
Cc1ccc(/C=N/NC(=O)c2ccc3c(c2)OCCO3)s1,.,.,.,.,.,.
Cn1c(NC(=O)c2cccnc2)nc2ccccc21,.,.,.,.,.,78
COc1ccc(OC)c2c1sc(=NC(=O)C1CC1)n2C,.,.,.,.,.,.
c1ccc(Oc2ccc(-c3ccn[nH]3)cc2)cc1,.,4.6,.,.,.,.
COC(=O)c1cccc(NC(=O)c2ccccc2)c1,.,.,.,.,.,.
Cc1cc(C)cc(-c2nc(-c3ccncc3)no2)c1,.,.,.,.,.,.
COc1ccc(NC(=O)C(C)N2C(=O)c3ccccc3S2(=O)=O)c(OC)c1 (configuration not stated),.,.,.,.,.,.
COc1ccc(N=Nc2ccc(O)c3ncccc23)cc1,.,.,.,.,.,48.0
COc1ccccc1NC(=O)c1cnc2n(c1=O)CCS2,.,.,.,.,.,66.6
CC1CCCCN1C(=O)COc1ccc2ccc(=O)oc2c1 (configuration not stated),.,.,.,.,.,.
COc1cccc(NC(=O)CSc2nc3c([nH]c4ccccc43)c(=O)n2C)c1,.,.,.,.,6.4,.
CCOc1ccc2nc(N3C(=O)CNC3=S)sc2c1,.,5.3,.,.,.,.
COc1cccc(CSc2nc3ccccc3[nH]2)c1,.,.,12.8,.,.,.
COC(=O)C1=CN(c2ccc(OC)cc2)C(N)=C(C#N)C1c1ccccc1F (configuration not stated),.,/,.,3.8,.,/
SMILES,ssDAF-12 act,DAX1 inh-1,hgDAF12 agonist,DAX1 inh-2,hcDAF-12 act,AHR activator
CC(=O)NS(=O)(=O)c1ccc(NC(=O)/C=C/c2cn(-c3ccccc3)nc2-c2ccccc2)cc1,.,.,.,.,.,.
Clc1cc2cccnc2c2ncccc12,.,.,.,.,.,.
N#Cc1nc(-c2ccc(OCc3ccc(Cl)cc3)cc2)oc1NCCCn1ccnc1,.,.,.,.,.,.
CCCn1c(NC(=O)c2ccccc2)nc2ccccc21,.,.,.,.,.,.
Cc1ccc(C(C(=O)NCC2CCCO2)N(Cc2ccccc2F)C(=O)Cn2nnc(-c3cccs3)n2)cc1 (configuration not stated),.,.,.,.,.,.
NC(=O)C(=O)NN=C1CCC(c2ccccc2)CC1 (configuration not stated),.,.,.,.,.,.
Nc1ccc(C(=O)c2cccs2)cn1,.,.,.,.,5.8,.
C(=C\c1cc(/C=C/c2ccccc2)ncn1)/c1ccccc1,.,5.0,.,.,.,.
CC(C)n1c(O)c(/C=C2\C=Nc3ccccc32)sc1=Nc1ccccc1,.,.,.,.,.,.
CC(=O)c1ccc(S(=O)(=O)N(C)CC(=O)Nc2cc(C)on2)cc1,.,.,.,.,.,/
O=C(Nc1cccc2ccccc12)N1CCCN(c2c(Cl)cncc2Cl)CC1,.,.,.,.,.,.
Cc1ccc(NC(=O)c2cc(=O)[nH]c3ccccc23)cc1,.,.,.,.,.,76.1
Cc1cccc2sc(N(CCCN(C)C)C(=O)c3ccc(Cl)s3)nc12,0.9,.,.,.,.,.
Cc1cc(C(=O)N2CCCC(CCC(=O)N3CCN(c4ccccn4)CC3)C2)c(C)o1 (configuration not stated),.,.,.,.,.,.
CC(C)C(NC(=O)CN1C(=O)c2ccccc2S1(=O)=O)C(C)C,.,5.0,.,.,.,.
COc1ccc(Nc2nc(N)nc(COc3ccc(OC)cc3)n2)cc1,.,.,.,.,.,60
O=C(CN1C(=O)S/C(=C\C=C\c2ccccc2)C1=O)N1CCOCC1,.,/,.,.,.,.
Cc1[nH]c2ccccc2c1C(=O)COc1ccccc1F,.,.,.,.,.,63.3
O=C(O)CC/C(=N\NC(=O)c1ccccc1)c1cccs1,.,.,11,.,.,.
O=C1CC(c2ccccc2)Oc2cc(O)cc(O)c21 (configuration not stated),.,.,.,.,.,.
CC(NC(=O)c1ccccc1NC(=O)c1ccco1)C(=O)O (configuration not stated),.,.,.,.,.,.
Cc1ccc(N(C(C)C(=O)O)S(=O)(=O)c2cccnc2)cc1 (configuration not stated),.,.,.,.,.,.
COc1ccc(S(=O)(=O)N2CCN(C3CC4CCC3C4)CC2)cc1 (configuration not stated),.,.,.,.,.,.
